Assay outcomes: PubChem, University of Kansas High Throughput Screening Laboratory
Pf apPOL inh – Pf-apPOL inhibitors, biochemical, fluorescence; inhibition, % at 10 µM; Plasmodium falciparum apicoplast DNA polymerase (apPOL); Recombinant Pf-apPOL, molecular beacon fluorescence, 1.5 h; 0.25% of 210,000 active
mHTT CaM bind – mutant huntingtin-calmodulin interaction inhibitors – biochemical, AlphaScreen, primary screen. P42858. AlphaScreen His-mHTT/GST-CaM binding, luminescence. inhibition, % at 15 µM. 3.6% of 190,000 active
Target sequence (P42858 whole entry, looked up, change not shown): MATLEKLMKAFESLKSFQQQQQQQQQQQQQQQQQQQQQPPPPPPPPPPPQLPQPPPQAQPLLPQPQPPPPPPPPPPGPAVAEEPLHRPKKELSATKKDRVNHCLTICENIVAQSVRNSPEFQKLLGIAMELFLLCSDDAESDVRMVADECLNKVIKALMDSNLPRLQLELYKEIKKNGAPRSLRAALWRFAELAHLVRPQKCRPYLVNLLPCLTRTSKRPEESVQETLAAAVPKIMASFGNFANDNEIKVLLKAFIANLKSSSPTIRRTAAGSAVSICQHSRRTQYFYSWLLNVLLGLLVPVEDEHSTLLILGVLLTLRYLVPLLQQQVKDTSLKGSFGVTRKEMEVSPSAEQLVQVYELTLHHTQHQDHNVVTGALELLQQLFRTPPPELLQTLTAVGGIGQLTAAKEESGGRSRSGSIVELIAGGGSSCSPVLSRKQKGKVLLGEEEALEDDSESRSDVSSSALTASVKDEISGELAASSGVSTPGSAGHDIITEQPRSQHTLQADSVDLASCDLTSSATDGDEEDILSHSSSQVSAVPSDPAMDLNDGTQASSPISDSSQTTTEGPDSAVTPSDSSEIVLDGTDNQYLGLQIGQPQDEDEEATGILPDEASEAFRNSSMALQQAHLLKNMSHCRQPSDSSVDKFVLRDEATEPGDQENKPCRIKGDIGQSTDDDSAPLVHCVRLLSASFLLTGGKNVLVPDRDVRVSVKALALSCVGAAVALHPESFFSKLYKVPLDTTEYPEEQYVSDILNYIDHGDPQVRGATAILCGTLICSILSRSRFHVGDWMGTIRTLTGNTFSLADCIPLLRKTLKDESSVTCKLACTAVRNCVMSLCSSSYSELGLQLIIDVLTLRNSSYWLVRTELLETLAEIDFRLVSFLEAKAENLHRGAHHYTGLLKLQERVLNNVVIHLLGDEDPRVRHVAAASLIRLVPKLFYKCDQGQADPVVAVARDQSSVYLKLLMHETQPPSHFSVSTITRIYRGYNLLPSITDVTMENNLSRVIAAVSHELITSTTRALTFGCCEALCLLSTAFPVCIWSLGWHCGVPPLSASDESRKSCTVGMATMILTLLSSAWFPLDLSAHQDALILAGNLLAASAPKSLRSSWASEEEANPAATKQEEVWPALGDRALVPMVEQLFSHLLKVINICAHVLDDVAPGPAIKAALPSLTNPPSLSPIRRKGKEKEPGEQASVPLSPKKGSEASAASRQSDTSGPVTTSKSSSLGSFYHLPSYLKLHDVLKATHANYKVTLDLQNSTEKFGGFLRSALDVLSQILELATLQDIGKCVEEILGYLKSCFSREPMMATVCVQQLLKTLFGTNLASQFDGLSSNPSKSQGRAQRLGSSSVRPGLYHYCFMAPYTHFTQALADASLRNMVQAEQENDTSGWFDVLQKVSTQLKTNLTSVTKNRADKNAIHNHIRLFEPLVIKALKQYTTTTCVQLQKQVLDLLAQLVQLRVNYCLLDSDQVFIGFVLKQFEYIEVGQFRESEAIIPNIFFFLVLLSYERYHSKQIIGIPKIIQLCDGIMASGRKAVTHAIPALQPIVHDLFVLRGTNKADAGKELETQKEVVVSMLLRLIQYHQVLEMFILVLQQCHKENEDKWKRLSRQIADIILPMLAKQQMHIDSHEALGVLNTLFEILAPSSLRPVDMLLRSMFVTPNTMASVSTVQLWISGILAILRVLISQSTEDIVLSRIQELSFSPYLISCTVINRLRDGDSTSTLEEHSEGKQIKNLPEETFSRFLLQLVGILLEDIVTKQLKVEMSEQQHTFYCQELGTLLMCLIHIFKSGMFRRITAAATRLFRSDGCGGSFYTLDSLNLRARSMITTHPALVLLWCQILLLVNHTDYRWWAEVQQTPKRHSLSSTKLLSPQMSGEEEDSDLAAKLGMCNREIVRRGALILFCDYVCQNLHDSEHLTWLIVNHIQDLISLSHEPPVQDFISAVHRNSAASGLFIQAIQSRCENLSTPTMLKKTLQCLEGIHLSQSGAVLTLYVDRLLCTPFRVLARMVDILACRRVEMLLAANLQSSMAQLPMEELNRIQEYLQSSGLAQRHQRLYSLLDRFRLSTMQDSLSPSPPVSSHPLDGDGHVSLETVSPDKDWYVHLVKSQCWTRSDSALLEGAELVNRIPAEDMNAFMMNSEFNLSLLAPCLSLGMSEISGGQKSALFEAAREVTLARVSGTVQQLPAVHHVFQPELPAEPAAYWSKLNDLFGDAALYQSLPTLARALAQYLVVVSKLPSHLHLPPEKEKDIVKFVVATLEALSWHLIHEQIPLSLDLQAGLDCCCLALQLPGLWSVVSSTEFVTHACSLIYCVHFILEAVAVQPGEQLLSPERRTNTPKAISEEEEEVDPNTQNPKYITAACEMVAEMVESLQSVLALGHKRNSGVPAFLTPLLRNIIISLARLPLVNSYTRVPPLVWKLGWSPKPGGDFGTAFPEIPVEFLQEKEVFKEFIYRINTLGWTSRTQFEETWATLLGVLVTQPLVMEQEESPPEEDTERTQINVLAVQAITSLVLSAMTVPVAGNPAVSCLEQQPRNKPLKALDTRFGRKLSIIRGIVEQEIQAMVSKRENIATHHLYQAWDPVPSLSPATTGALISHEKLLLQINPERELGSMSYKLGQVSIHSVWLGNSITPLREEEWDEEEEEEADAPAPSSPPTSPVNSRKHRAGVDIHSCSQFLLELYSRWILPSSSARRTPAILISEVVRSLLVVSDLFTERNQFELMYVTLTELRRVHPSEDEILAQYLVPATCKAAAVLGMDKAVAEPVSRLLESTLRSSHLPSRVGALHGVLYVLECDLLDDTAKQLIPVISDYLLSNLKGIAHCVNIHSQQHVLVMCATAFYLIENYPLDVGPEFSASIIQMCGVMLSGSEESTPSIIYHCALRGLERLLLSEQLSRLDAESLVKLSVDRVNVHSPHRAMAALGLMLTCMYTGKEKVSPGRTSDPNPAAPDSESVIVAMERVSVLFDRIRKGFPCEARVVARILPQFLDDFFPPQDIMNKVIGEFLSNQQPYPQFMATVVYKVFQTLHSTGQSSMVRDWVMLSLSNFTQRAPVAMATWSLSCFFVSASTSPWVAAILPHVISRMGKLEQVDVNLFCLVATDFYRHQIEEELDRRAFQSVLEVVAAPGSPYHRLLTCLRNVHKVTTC
Hits are given with their value; n = inactive; x = no result given. The sample as a whole holds a higher share of hits than the screen did. Rule as the data show it: active = inhibition above about 50%; inactive = the rest.

SMILES	Pf apPOL inh	mHTT CaM bind
CCOC(=O)Cc1csc(NC(=O)Cc2csc(Nc3nc(C)cc(C)n3)n2)n1	n	n
O=C(O)CCNCc1ccccc1	n	n
CC(C)N1C(=O)C(C)(C(=O)Nc2ccc(F)c(Cl)c2)Oc2cccnc21 (centres undefined)	n	100
Cc1ccc(C2CC(c3cccc(C)c3)=NN2C(=O)CN2CCOCC2)cc1 (centres undefined)	n	85
O=C(CN1CCOCC1)N1N=C(c2ccccc2Cl)CC1c1ccccc1Cl (centres undefined)	n	100
O=c1cc(-c2ccccc2)oc2c(CN3CCCCC3)c(O)c(CN3CCCCC3)c(O)c12	n	n
O=C(CN1CCN(C(=O)c2cc(-c3ccco3)[nH]n2)CC1)c1ccco1	73	60
CCCC12CN3CC(C)(CN(C1)C3c1ccc([N+](=O)[O-])cc1)C2=O (centres undefined)	n	n
COc1cccc(NC(=O)N2CCN(C)c3ccccc32)c1	n	53
CCOC(=O)C1CCN(C(=O)C2CCN(Cc3cn(C)c4ccc(Cl)cc34)CC2)CC1	n	n
COc1ccc(CNS(=O)(=O)c2ccc(F)c(C(=O)Nc3cccc(C)c3C)c2)cc1	n	n
O=C1CC(=Nc2ccc(Br)cc2)NN1c1ccccc1	n	77
Cc1cccc(N=Cc2cc3c(cc2[N+](=O)[O-])OCO3)c1C	n	89
COc1ccccc1NC(=O)c1nn(C)cc1Br	61	n
CC(=O)N1CCc2[nH]c3ccc(C(=O)N4CCN(Cc5ccc(C)cc5)CC4)cc3c2C1	n	77.7
O=C(O)c1ccc2c(c1)C1C=CCC1C(c1ccccc1Br)N2 (centres undefined)	n	n
CC(C)NC(=O)c1c2c(nc3ccccc13)CCC2	n	n
CC(=O)N1N=C(c2c(-c3ccccc3)c3cc(Cl)ccc3[nH]c2=O)CC1c1ccccc1Cl (centres undefined)	n	93
Cc1ccc(C2=NN(C(=O)c3ccccc3Cl)C(O)(C(F)(F)F)C2)cc1 (centres undefined)	n	n
COCC(=O)Nc1c(-c2ccccc2)n[nH]c1-c1ccccc1	n	n
COc1ccc(C2/C=C\CN(C(=O)c3ccccc3)[C@@H](Cc3ccccc3)C(=O)N2Cc2ccc(F)cc2)cc1 (some centres undefined)	n	87
O=C(Nc1ccc(F)cc1F)N1CCC2(CC1)Nc1ccccc1-n1cccc12	n	54
CCOC(=O)c1ccccc1NC(=O)N1CC2CCCN2c2ccccc21 (centres undefined)	n	68.3
O=C(O)C1C2C=CC(C2)C1C(=O)Nc1ccc(Br)cc1 (centres undefined)	n	n
O=C(NCC1CCN(C(=O)Oc2ccccc2)CC1)c1ccsc1	n	n
SMILES	Pf apPOL inh	mHTT CaM bind
CCOc1ccc(N2C(=O)Nc3ccc(Br)cc3C2(O)C(=O)NC(C)C)cc1 (centres undefined)	n	n
CCOc1ccc(C(=O)Nc2ccc([N+](=O)[O-])c(NC(=O)c3ccc(OCC)cc3)c2)cc1	n	n
O[C@H]1C[C@H](c2ccccc2)N(CC2CCCCC2)C[C@@H]1n1cc(C2CC2)nn1	n	93
CCCc1noc(-c2cccnc2N2CCCN(C(=O)c3ccc4c(c3)OCO4)CC2)n1	n	n
Cc1ccc(-c2noc(CCn3nc(-c4ccccc4)ccc3=O)n2)cc1	n	n
CCC(=O)N1CCN(c2cc(Cl)ccc2OC)C(=O)C1C (centres undefined)	n	n
Cc1ccc(C2CC(c3ccccc3F)=NN2C(=O)CN2CCOCC2)c(C)c1 (centres undefined)	n	83
CCC(=O)OCCN1C(=O)c2cccc3c(N4CCCCC4)ccc(c23)C1=O	n	n
CCCCC[C@H](C)N1C[C@H](COCc2ccccc2)Oc2cc(N3CCC[C@@H]3COC)ccc2S1(=O)=O	n	n
COc1cc(NC(=O)N2CCc3cn(C)c4cccc(c34)C2)cc(OC)c1	n	n
COC(=O)c1ccc(-c2csc(NC(=O)c3cc(C)no3)n2)cc1	n	n
CCc1sc(C2C(C#N)=C(N)Oc3n[nH]c(C)c32)cc1Br (centres undefined)	x	n
Cc1cc(C)cc(N2CC(C(=O)NCc3ccc(F)cc3)CC2=O)c1 (centres undefined)	n	n
O=C(Nc1ccc(Br)cc1)c1ccc(F)c(S(=O)(=O)NCC2CCCO2)c1 (centres undefined)	n	n
O=C(Nc1ccc(S(=O)(=O)Nc2ccccn2)cc1)C1(c2ccccc2)CCOCC1	n	n
COc1cc(OC)cc(N2CCN(Cc3ccccc3)C(C)C2=O)c1 (centres undefined)	n	n
O=C(Nc1ccc(O)cc1)C1CC=CCC1 (centres undefined)	n	69.7
CCN1c2cc(C)ccc2-n2cccc2C12CCN(C(=O)NCc1ccco1)CC2	n	84.3
Cc1nc2c(oc3nc(-c4ccco4)c4c(c32)CC(C)(C)OC4)c(-c2ccccc2)c1C(=O)O	n	n
O=C(NCC1CCCO1)C(=O)N/N=C/c1c2ccccc2cc2ccccc12 (centres undefined)	x	n
COc1cc(NS(=O)(=O)c2ccc3[nH]c4c(c3c2)CCCC4)cc(OC)c1OC	n	83
O=C(CSc1ncn[nH]1)n1c2c(c3ccccc31)CCCC2	n	57.0
COCCNC(=O)C1CN(C(=O)c2cccs2)CC12CCCCC2 (centres undefined)	n	n
COc1ccccc1-n1nc(C(=O)N2CCC(C)CC2)c2ccccc2c1=O	n	n
Cc1sc2ncnc(NC(C(=O)O)C(C)C)c2c1C (centres undefined)	x	n
SMILES	Pf apPOL inh	mHTT CaM bind
O=C1C(=Cc2ccc(Br)cc2)Oc2c1ccc(O)c2CN1CCCC1	n	n
O=C(CCC(=O)N1CC2CCCN2c2ccccc21)NCCc1ccc(Cl)cc1 (centres undefined)	n	74.8
CCOc1ccc(-c2nc3s/c(=C\c4cc(Br)ccc4OC)c(=O)n3n2)cc1	55.0	n
CN1c2cc(C(=O)NCc3ccc(F)c(Cl)c3)ccc2C(=O)N2CCCCC21 (centres undefined)	n	56.1
COc1ccc(C2=N/C(=C\c3ccco3)C(=O)O2)c(Cl)c1	n	n
O=C(Cn1cnc([N+](=O)[O-])n1)Nc1cc(Oc2ccc(F)cc2)cc([N+](=O)[O-])c1	n	n
CCC(Sc1nc2n[nH]c(C)c2c(=N)n1-c1cccc(Cl)c1)C(=O)NCCOC (centres undefined)	n	61
CC1=CC(c2ccccc2)n2nc(NC(=O)c3ccc(Cl)cc3)nc2N1 (centres undefined)	n	n
Cn1cc2c3c(cccc31)CN(C(=O)C1CCCC1)CC2	n	n
CC(C)C1C(=O)N(Cc2cn(Cc3ccco3)nn2)CCS(=O)(=O)N1Cc1ccc(-c2ccc(F)cc2)cc1 (centres undefined)	n	69
O=C(CN1CCN(c2ccc(F)cc2)CC1)Nc1cccnc1Cl	n	n
COc1ccc(OC)c(NC(=O)c2c(NCc3ccncc3)sc3c2CCC(C)C3)c1 (centres undefined)	n	72
CCc1ccc(CNC(=O)C2CCN(c3cc(N4CCOCC4)ncn3)CC2)cc1	n	n
COc1ccccc1C(=O)N1CCC(CCOc2ccccc2F)CC1	n	52
CCCC1N=C(c2cccc(OC)c2)CC(c2ccccc2O)N1 (centres undefined)	n	n
CC(C)OCCCNC(=O)CCC(=O)N1CC2CCCN2c2ccccc21 (centres undefined)	n	n
CCOc1ccc(C(=O)N2CCc3c(nc4cc[nH]n4c3=O)C2)cc1	n	n
CCc1nc(-c2cccnc2N2CCCC(C(=O)NCc3ccc(N(C)C)cc3)C2)no1 (centres undefined)	n	n
